Screening data (PubChem)
FLuc inh: Firefly luciferase inhibition profiling of diverse chemical library using quantitative high-throughput screening. Luciferin 4-monooxygenase (Photinus pyralis), P08659. purified P. pyralis luciferase, luminescence, biochemical. Potency, µM (highest dose often 115 µM), actives largely listed as inhibitors. 76,000 compounds, 2.5% hits. AID 1347043, 2019; further: nearly all actives have a fitted effect of over 65% in size
Target sequence (P08659 whole entry, looked up): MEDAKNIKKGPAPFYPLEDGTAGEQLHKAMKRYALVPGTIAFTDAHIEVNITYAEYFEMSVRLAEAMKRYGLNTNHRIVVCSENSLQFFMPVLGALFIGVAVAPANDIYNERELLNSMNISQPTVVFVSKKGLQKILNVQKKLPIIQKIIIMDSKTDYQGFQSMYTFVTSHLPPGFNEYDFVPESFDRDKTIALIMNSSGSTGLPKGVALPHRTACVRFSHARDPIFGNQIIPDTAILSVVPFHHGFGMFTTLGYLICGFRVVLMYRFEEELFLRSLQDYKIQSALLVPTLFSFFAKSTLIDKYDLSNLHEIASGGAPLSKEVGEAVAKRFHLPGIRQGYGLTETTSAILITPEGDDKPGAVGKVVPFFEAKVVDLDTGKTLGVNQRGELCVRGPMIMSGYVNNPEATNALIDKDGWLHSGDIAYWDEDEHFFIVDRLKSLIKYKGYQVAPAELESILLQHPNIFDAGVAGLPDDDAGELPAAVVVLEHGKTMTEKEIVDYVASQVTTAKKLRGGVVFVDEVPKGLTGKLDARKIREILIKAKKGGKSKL
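Biochemical qHTS: compound (6-point titration) added to 10uM D-luciferin plus 10uM ATP in Tris acetate pH 7.5 buffer with Mg, Tween-20 and BSA, then purified enzyme at 10nM; light output imaged.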
HEK cytotox: Cytotoxic Profiling in HEK 293 Cell Line of Diverse Libraries Using Quantitative High-Throughput Screening; 94,000 compounds, 6.6% hits; HEK 293 viability, ATP luminescence (CellTiter-Glo), 48-72 h; Potency, µM (doses to about 115 µM), hits mostly inhibitors; AID 1345083, 2018; further: nearly all actives have a fitted effect of over 60% in size
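qHTS cytotoxicity; HEK 293, 250 cells/well; compound pinned; 48 or 72 hr, 37 degree Celsius, 5% CO2, 95% humidity; CellTiter-Glo, 10 min RT; luminescence (ATP).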
GPT2 inh: Primary qHTS assay for inhibitors of Glutamate pyruvate transaminase 2 (GPT2); Alanine aminotransferase 2 (Homo sapiens), Q8TD30; Recombinant GPT2, coupled pyruvate oxidase/HRP Amplex Red fluorescence; Potency, µM (top dose mostly 57.7 µM), most hits filed as inhibitors; 100,000 compounds, 0.25% hits; AID 1671188, 2021; further: nearly all actives have a fitted effect of over 60% in size
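Recombinant GPT2 (10ng/uL) with 250uM a-KG and 2mM L-alanine, 30 min at room temperature, in HEPES pH 7.5 buffer. Pyruvate detected by pyruvate oxidase/HRP/Amplex Red fluorescence after 30 min in the dark; AOA (50uM) as positive control.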
hNpr1 antagonist: Natriuretic polypeptide receptor (hNpr1) antagonism - Primary qHTS; Atrial natriuretic peptide receptor 1 (Homo sapiens), P16066; HEK293 hNpr1 GloSensor cGMP, ANP-stimulated luminescence; Potency, µM (top dose mostly 46.3 µM), usual class: inhibitors; 76,000 compounds, 1.6% hits; AID 1347048, 2019; calls by dose curve; further: nearly all actives have a fitted effect of over 60% in size
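Compound pre-incubated 30 min at room temperature on GloSensor-loaded HEK293 cells stably carrying hNpr1 and the pGS-40F cGMP biosensor. Stimulation uses hNppA at 0.1 nM final; luminescence is taken at baseline and 20 min post-agonist.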
NIH3T3 tox: Cytotoxic Profiling in NIH 3T3 Cell Line of Diverse Libraries Using Quantitative High-Throughput Screening; NIH 3T3 viability, CellTiter-Glo ATP luminescence, 48-72 h; Potency, µM (series often up to 96.7 µM), actives largely listed as inhibitors; 94,000 compounds, 4.3% hits; AID 1345082, 2018; further: nearly all actives have a fitted effect of over 55% in size
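Cytotoxicity was measured by CellTiter-Glo ATP luminescence after 48 or 72 h compound exposure at 37 °C. Mouse NIH 3T3 fibroblasts were seeded at 400 cells/well and dosed by 23 nL pin transfer.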
Numbers stand for hits; . = inactive; ? = inconclusive; / = no result shown; ! = not active in a repeat; [ ] = remark or other dose. Only some compounds are listed: those with a hit (about 10% of all), similar ones and a draw of the others. Unless noted, the call rests on the fitted dose curve; in most records, active means well fitted curve in the direction sought with a large enough effect; inconclusive means small, poorly fitted or top-dose-only effect, or another doubt; inactive means no such curve, though single readings can be large; an effect the other way counts as inactive or inconclusive.

SMILES	FLuc inh	HEK cytotox	GPT2 inh	hNpr1 antagonist	NIH3T3 tox
O=C(NCCc1ccc(Cl)cc1)c1cc(-c2cccs2)c2cccn2n1	/	45µM	.	/	?
COc1ccc(-c2nn(-c3ccccc3)cc2CN2CCCC(C#N)C2)c(F)c1 (stereo not drawn)	.	?	.	.	.
CC(C)=CCN1CCCC2(Cc3ccccc3CNC2=O)C1 (stereo not drawn)	/	.	.	/	.
CC1=C[C@@H](CN)[C@H](C(C)C)C[C@H]1Cc1nc2ccc(Cl)cc2[nH]1	.	50µM	.	.	45µM
O=C(NCc1ccccc1Cl)C1CCc2nnc(C3CCN([S+](=O)([O-])c4ccccc4Cl)CC3)n21 (stereo not drawn)	/	?	.	/	?
Cn1cc(CN2CCOC[C@H]2c2ncc(C(C)(C)C)[nH]2)c2ccccc21	.	63µM	?	.	?
COCC(=O)NC[C@@H]1C=C(C)[C@H](Cc2nc3ccc(C(=O)OC)cc3[nH]2)C[C@H]1C(C)C	.	63.1µM	.	.	100µM
Cc1noc2c(-c3cccnc3)cc(-c3cccs3)nc12	.	?	.	.	?
O=C(Nc1cc(-c2ccncc2)nn1-c1ccccc1)c1cccc(Cl)c1	/	?	.	/	?
Cc1nc(-c2ccccc2)n(CC(=O)Nc2ccc(F)cc2)c(=O)c1CCO	.	?	.	.	?
Cc1ccccc1CN1Cc2nc(OCc3cccnc3)ccc2OCC1=O	.	?	.	?	?
c1csc(CN2CCC(Oc3ccccc3-c3nc(-c4cnccn4)no3)C2)c1 (stereo not drawn)	.	?	.	.	?
O=C(NCC1CC1)c1ccc2oc(-c3cccnc3)nc2c1	/	.	?	/	.
COc1ccc(CC(=O)N2CCCN(S(C)(=O)=O)c3ccccc32)cc1OC	.	.	.	.	.
CCCC(C)C(=O)N1CCc2[nH]nc(C(=O)NCCCc3ccccc3)c2C1 (stereo not drawn)	/	35µM	.	/	40µM
O=C(NCc1ccc(C(F)(F)F)cc1)C1CCN(C(=O)c2ccc(-c3cncnc3)cc2)CC1	/	?	/	/	17.8µM
O=C(CCc1ccccc1)N1CCCC(Cc2nncn2CC2CC2)C1 (stereo not drawn)	/	.	.	/	.
Cc1cccc2c1nc1n2[C@@H](CNS(=O)(=O)c2ccccc2)COC1	.	?	.	?	?
OCC1CCN(c2ccc(-c3nc(CCCc4ccccc4)no3)cn2)CC1	?	?	?	13µM	?
CN(Cc1ccc(C2CCCCO2)s1)CC1CCN(CCc2ccc(F)cc2)CC1 (stereo not drawn)	.	44.7µM	.	.	?
CC(C)CNC(=O)c1nc2sccn2c1-c1cccc(C(F)(F)F)c1	/	.	.	/	.
Cn1cc(CN2C[C@@H](F)[C@@H](OCc3nc4ncccc4[nH]3)C2)c2ccccc21	.	89µM	.	.	?
CCOc1ccc(-c2nc(C3CC(=O)N(Cc4ccccc4OC)C3)no2)cc1 (stereo not drawn)	.	45µM	.	.	22µM
O=C(NC1C[C@H]2CC[C@@H](C1)N2C(=O)NCCc1ccccc1)c1ccc(F)cc1 (stereo partly drawn)	/	?	.	/	.
COc1cccc(CN2CC[C@@H]3C(=O)NCCCCCCN(Cc4ccncc4)[C@@H]3C2)c1	.	?	.	.	?
SMILES	FLuc inh	HEK cytotox	GPT2 inh	hNpr1 antagonist	NIH3T3 tox
COc1ccc(-c2nc(C3CC3)nc3c2CCN(Cc2cccn2C)CC3)cc1	/	?	.	/	.
Cc1noc(C)c1[S+](=O)([O-])N1CCCN(c2ccc3nnc(-c4ccccc4)n3n2)CC1	/	79.4µM	/	/	.
O=C(C1CCCN([S+](=O)([O-])c2cccc(C(F)(F)F)c2)C1)N1CCCC(c2nc3ccncc3[nH]2)C1 (stereo not drawn)	/	44.7µM	.	/	?
O=C(Cc1ccccc1)N1CCC(c2noc(COc3ccc(F)cc3)n2)CC1	/	44.7µM	?	/	?
Cc1ccc(CNC(=O)c2cc3c(N(C)Cc4ccccc4)nc(C)cn3n2)cc1	.	?	.	.	?
CCCc1nc(NCc2c(F)ccc(OC)c2F)c2cnn(C)c2n1	.	?	.	?	?
COc1ccc(-c2nc(C3CC(=O)N(Cc4ccccc4OC)C3)no2)c(C)c1 (stereo not drawn)	.	?	?	.	?
CNC(=O)c1cc(C)nc2onc(C3CCCN(C(=O)c4ccc(OC)cc4)C3)c12 (stereo not drawn)	/	.	/	/	.
COCC1CN(S(=O)(=O)c2cc(F)ccc2C)CC12CCNCC2 (stereo not drawn)	.	.	.	.	.
COc1cccc(CC(=O)N2CC(Oc3ccc(-c4nc(-c5ccccc5)no4)cc3)C2)c1	8.9µM	13µM	.	3.5µM	?
O=C(c1ccccc1)N1CCCC(C(=O)N2CCC(c3nc4ncccc4[nH]3)C2)C1 (stereo not drawn)	/	.	.	/	.
CCOc1ccc(C(=O)Nc2ccc3c(c2)CCC(=O)N3CC(C)C)cc1	.	28µM	.	?	?
CC(C)C[C@@H]1N[C@H](C(=O)NCc2ccccn2)Cc2cn(Cc3ccncc3)c3cccc1c23	.	25µM	?	.	?
COc1cccc(-c2cn3cc(C(=O)NCc4cccnc4)nc3s2)c1	/	32µM	.	/	?
O=C(Nc1cccc(F)c1)Nc1cccc(-c2nnc3n2CCCC3)c1	.	.	.	.	.
O=C1Nc2ccccc2CC12CCN2[S+](=O)([O-])c1ccccc1 (stereo not drawn)	.	.	.	.	.
O=C(c1csc(-c2cccs2)n1)N1CCC2(CCCO2)CC1	35µM	?	.	.	?
CCC(=O)N1CCOc2ccc(CN3CCc4ccccc4C3)cc2C1	.	?	.	.	.
O=C(NC1CCN(CCn2nc3n(c2=O)CCCC3)C1)c1ccc(Cl)cc1 (stereo not drawn)	/	.	/	/	.
O=C(N[C@@H]1CN(C(=O)Nc2cccc(C(F)(F)F)c2)CCC[C@H]1O)c1ccc(OCc2ccccc2)cc1	.	31.6µM	.	.	39.8µM
Cc1ccc(-n2c(C3CCN(C(=O)COc4ccc(F)cc4)CC3)n[nH]c2=O)cc1	.	.	.	.	?
CCCOCCCNC(=O)c1c(C)noc1-c1ccc(C(C)(C)C)cc1	.	35µM	?	.	?
CC(C)(C)C(=O)NCCNC(=O)c1ccc(-c2cncnc2)cc1	/	.	/	/	.
O=C(NC1CCCC1)NC1CCN(Cc2cccc(-c3cccs3)c2)CC1	/	?	.	/	.
CCc1cc(=O)n(CC(=O)Nc2ccc(OC)cc2)c(-c2ccccc2)n1	.	?	.	.	?
CN(C)Cc1cn([C@H]2CO[C@H]3[C@@H]2OC[C@H]3OC(=O)Nc2ccc(C(C)(C)C)cc2)nn1	71µM	?	.	.	?
